According to article PMC7862700, “An all-to-all approach to the identification of sequence-specific readers for epigenetic DNA modifications on cytosine”:

Experiments:
Assay in all cases: DAPPL (digital affinity profiling via proximity ligation, sequencing); 10 mM Tris-HCl pH 7.5, 50 mM NaCl, 1 mM DTT, 4% glycerol, room temperature, 30 min; GST-TFs on glutathione beads, 16-mer random dsDNA library, 0.1% formaldehyde crosslink after washing; high values mean tight binding
[1] = molecular target: T1, FEV (Homo sapiens, UniProt Q99581 1-238); details: protein: recombinant; tags: N-terminal GST; dsDNA, one strand shown
T1 sequence: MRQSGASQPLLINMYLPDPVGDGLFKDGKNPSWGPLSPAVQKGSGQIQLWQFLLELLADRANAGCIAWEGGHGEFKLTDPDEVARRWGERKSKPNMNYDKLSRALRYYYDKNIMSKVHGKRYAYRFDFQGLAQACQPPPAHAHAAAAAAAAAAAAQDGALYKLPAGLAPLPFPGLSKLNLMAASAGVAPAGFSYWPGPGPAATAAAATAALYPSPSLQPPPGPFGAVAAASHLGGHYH
Outline: (§1)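 Binding signal is defined as a hexamer's read frequency for one factor over its frequency for the tag-only sample. To obtain reads, GST-fused human transcription factors were expressed in yeast, captured on glutathione beads, barcoded with DNA and pooled with that sample. Pools met 200 nmole of a 16-mer random double-stranded DNA library in Tris/NaCl/DTT/glycerol buffer for 30 min at room temperature before washing, 0.1% formaldehyde crosslinking, proximity ligation (BsaI/T4 ligase, 1 h, 37 °C), PCR and Illumina NextSeq500 sequencing.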

[2] = molecular target: ETV5 (Homo sapiens, UniProt P41161 1-510); details: protein: recombinant; tags: N-terminal GST; dsDNA, one strand shown
Outline: as §1

[3] = molecular target: HSF1 (Homo sapiens, UniProt Q00613 1-529); details: protein: recombinant; tags: N-terminal GST; chain copies: 3; dsDNA, one strand shown
Outline: as §1

[4] = molecular target: T2, SPIC (Homo sapiens, UniProt Q8N5J4 1-248); details: protein: recombinant; tags: N-terminal GST; dsDNA, one strand shown
T2 sequence: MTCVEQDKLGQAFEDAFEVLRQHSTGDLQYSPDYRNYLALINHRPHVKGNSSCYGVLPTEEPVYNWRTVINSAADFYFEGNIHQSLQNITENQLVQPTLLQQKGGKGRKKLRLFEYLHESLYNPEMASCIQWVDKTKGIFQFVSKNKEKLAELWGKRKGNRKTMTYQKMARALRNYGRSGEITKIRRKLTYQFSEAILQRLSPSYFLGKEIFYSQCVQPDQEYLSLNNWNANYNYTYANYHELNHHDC
Outline: as §1

[5] = molecular target: ELF4 (Homo sapiens, UniProt Q99607 1-663); details: protein: recombinant; tags: N-terminal GST; dsDNA, one strand shown
Outline: as §1

[6] = molecular target: T3, ELK4 (Homo sapiens, UniProt P28324-2 1-405); details: protein: recombinant; tags: N-terminal GST; dsDNA, one strand shown
T3 sequence: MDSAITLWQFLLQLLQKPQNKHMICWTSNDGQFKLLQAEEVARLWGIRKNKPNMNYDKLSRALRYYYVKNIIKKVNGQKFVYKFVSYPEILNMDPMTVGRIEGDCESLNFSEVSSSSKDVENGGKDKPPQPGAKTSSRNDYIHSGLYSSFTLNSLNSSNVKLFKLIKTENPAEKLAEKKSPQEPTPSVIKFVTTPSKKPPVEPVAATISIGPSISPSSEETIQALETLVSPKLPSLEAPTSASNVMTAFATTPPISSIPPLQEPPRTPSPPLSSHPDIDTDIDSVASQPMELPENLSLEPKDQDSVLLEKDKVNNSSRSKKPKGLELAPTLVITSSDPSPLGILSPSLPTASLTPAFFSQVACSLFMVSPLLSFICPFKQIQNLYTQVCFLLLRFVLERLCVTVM
Outline: as §1

[7] = molecular target: T4, ETV2 (Homo sapiens, UniProt O00321 1-342); details: protein: recombinant; tags: N-terminal GST; dsDNA, one strand shown
T4 sequence: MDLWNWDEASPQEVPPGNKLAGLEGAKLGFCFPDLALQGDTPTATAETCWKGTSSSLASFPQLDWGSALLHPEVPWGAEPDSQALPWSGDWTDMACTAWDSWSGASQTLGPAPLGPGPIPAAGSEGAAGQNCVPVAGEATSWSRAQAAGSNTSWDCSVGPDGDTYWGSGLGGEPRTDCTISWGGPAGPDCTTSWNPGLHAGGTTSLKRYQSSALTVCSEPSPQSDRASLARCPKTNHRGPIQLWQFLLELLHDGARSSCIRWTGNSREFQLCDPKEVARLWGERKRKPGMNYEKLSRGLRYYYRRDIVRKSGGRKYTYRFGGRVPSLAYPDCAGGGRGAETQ
Outline: as §1

[8] = molecular target: T5, ELF3 (Homo sapiens, UniProt P78545 1-371); details: protein: recombinant; tags: N-terminal GST; dsDNA, one strand shown
T5 sequence: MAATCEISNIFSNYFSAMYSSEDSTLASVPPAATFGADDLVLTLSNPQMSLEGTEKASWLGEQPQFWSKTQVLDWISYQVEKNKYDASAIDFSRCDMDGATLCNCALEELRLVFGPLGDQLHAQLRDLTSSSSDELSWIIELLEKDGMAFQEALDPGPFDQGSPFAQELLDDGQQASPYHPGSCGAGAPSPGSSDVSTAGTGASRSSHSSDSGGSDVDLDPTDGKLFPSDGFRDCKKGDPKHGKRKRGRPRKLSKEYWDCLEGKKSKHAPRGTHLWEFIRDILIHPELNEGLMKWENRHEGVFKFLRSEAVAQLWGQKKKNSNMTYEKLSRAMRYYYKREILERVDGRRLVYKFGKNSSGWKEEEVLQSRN
Outline: as §1

[9] = molecular target: CRX (Homo sapiens, UniProt O43186 1-299); details: protein: recombinant; tags: N-terminal GST; dsDNA, one strand shown
Outline: as §1

[10] = molecular target: ETV1 (Homo sapiens, UniProt P50549 1-477); details: protein: recombinant; tags: N-terminal GST; dsDNA, one strand shown
Outline: as §1

[11] = molecular target: T6, ERF (Homo sapiens, UniProt P50548 1-548); details: protein: recombinant; tags: N-terminal GST; dsDNA, one strand shown
T6 sequence: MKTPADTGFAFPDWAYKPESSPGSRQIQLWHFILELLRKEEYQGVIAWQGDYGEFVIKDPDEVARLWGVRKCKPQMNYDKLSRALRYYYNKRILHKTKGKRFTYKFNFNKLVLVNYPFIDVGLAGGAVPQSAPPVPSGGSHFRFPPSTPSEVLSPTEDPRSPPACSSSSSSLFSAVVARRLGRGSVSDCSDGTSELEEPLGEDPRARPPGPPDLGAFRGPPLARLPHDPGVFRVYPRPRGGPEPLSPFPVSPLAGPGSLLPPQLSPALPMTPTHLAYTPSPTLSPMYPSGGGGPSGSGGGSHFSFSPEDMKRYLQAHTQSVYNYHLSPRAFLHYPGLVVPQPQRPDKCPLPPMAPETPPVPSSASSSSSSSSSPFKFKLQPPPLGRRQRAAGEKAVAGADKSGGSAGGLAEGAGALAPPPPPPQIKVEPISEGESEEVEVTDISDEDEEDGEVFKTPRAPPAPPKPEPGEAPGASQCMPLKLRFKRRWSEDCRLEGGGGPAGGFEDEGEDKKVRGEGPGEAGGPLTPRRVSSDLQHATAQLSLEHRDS
Outline: as §1

[12] = molecular target: T7, ETV3L (Homo sapiens, UniProt Q6ZN32 1-361); details: protein: recombinant; tags: N-terminal GST; dsDNA, one strand shown
T7 sequence: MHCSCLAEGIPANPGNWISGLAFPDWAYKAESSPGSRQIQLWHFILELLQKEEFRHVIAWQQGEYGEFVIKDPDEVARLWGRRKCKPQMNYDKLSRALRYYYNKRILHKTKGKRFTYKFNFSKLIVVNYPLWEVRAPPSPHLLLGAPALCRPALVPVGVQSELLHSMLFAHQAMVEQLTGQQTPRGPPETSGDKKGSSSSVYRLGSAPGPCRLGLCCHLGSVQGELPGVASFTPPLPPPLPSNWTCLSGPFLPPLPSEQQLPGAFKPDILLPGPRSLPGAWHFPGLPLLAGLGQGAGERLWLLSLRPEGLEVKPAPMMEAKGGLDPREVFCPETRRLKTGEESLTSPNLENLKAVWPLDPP
Outline: as §1

[13] = molecular target: T8, ETS2 (Homo sapiens, UniProt P15036 1-469); details: protein: recombinant; tags: N-terminal GST; dsDNA, one strand shown
T8 sequence: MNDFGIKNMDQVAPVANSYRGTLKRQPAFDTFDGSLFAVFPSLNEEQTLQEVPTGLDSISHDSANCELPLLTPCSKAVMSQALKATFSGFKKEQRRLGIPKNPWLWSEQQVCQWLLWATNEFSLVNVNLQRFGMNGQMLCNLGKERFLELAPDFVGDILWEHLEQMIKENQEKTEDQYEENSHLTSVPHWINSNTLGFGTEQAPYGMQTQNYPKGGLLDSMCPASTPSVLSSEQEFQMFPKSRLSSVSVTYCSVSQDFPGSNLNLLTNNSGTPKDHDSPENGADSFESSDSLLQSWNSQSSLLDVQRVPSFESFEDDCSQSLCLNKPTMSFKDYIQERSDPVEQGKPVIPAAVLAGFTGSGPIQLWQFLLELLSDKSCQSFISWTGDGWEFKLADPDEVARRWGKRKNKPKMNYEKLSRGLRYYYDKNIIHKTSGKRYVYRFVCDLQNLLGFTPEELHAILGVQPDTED
Outline: as §1

[14] = molecular target: T9, SPDEF (Homo sapiens, UniProt O95238 1-335); details: protein: recombinant; tags: N-terminal GST; dsDNA, one strand shown
T9 sequence: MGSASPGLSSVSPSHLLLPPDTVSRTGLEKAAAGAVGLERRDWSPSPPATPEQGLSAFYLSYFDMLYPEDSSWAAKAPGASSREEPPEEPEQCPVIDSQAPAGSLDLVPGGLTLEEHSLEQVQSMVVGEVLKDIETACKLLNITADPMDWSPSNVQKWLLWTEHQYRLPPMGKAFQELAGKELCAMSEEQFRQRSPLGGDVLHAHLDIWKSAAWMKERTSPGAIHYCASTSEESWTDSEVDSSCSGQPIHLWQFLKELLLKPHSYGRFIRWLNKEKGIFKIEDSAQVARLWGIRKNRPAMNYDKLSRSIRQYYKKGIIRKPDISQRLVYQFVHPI
Outline: as §1

[15] = molecular target: T10, ETV7 (Homo sapiens, UniProt Q9Y603 1-341); details: protein: recombinant; tags: N-terminal GST; dsDNA, one strand shown
T10 sequence: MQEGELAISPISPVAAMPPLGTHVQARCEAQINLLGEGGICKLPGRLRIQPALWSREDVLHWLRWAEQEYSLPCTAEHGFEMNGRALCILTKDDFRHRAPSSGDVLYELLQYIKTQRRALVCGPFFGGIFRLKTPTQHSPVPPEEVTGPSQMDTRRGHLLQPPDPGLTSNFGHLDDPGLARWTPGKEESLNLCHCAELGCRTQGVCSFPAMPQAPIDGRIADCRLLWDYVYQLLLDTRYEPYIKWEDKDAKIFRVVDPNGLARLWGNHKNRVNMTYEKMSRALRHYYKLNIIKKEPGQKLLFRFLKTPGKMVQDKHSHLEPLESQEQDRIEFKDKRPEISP
Outline: as §1

[16] = molecular target: T11, ELF5 (Homo sapiens, UniProt Q9UKW6-2 1-255); details: protein: recombinant; tags: N-terminal GST; dsDNA, one strand shown
T11 sequence: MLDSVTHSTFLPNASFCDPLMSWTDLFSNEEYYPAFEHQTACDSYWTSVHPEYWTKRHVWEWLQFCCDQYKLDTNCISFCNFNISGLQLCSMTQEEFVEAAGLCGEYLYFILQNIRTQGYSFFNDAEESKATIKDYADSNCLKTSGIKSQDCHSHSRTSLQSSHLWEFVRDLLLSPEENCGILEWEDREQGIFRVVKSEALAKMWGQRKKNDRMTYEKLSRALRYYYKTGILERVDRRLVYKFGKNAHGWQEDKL
Outline: as §1

[17] = molecular target: T12, ETV3 (Homo sapiens, UniProt P41162-2 1-143); details: protein: recombinant; tags: N-terminal GST; dsDNA, one strand shown
T12 sequence: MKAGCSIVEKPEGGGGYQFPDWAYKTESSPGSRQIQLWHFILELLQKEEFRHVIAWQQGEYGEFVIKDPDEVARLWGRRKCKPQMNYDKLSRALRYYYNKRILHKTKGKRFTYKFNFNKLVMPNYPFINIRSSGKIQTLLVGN
Outline: as §1

[18] = molecular target: ETV6 (Homo sapiens, UniProt P41212 1-452); details: protein: recombinant; tags: N-terminal GST; dsDNA, one strand shown
Outline: as §1

Sequence of ETV1 (P50549 whole entry): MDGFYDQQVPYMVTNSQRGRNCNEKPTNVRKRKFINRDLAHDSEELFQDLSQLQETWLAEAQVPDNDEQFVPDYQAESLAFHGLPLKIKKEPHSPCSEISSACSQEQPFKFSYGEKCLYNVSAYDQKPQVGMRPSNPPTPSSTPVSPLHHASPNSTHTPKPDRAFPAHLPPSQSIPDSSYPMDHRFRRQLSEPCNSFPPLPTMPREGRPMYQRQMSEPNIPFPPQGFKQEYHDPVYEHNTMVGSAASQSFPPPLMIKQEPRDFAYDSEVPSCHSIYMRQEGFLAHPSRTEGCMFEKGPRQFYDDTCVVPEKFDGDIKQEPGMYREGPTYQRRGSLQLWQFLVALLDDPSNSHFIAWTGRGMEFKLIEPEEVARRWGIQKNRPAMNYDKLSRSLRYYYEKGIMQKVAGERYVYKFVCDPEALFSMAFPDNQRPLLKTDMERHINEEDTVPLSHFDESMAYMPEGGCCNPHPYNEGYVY
Sequence of CRX (O43186 whole entry): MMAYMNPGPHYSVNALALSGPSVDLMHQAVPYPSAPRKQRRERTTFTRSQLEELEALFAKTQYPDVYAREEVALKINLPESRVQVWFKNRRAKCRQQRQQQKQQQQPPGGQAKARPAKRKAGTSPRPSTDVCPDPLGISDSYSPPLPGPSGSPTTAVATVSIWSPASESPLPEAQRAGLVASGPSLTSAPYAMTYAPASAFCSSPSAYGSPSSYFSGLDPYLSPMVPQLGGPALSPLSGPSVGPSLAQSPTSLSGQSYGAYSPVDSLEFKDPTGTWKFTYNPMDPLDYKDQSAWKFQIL
Sequence of ETV5 (P41161 whole entry): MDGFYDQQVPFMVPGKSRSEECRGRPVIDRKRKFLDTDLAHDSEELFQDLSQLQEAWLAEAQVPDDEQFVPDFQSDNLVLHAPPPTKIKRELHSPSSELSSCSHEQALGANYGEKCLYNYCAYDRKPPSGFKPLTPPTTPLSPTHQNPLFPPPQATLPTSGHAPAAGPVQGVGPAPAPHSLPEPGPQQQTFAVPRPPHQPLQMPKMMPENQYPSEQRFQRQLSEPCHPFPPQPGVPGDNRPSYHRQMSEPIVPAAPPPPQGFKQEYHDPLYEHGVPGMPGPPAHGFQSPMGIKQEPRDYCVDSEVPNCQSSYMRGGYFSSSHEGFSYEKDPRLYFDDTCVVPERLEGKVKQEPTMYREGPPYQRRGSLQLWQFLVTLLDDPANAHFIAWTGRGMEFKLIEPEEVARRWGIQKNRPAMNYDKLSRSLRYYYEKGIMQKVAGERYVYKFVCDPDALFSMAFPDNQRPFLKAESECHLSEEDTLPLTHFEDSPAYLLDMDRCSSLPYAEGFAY
Sequence of HSF1 (Q00613 whole entry): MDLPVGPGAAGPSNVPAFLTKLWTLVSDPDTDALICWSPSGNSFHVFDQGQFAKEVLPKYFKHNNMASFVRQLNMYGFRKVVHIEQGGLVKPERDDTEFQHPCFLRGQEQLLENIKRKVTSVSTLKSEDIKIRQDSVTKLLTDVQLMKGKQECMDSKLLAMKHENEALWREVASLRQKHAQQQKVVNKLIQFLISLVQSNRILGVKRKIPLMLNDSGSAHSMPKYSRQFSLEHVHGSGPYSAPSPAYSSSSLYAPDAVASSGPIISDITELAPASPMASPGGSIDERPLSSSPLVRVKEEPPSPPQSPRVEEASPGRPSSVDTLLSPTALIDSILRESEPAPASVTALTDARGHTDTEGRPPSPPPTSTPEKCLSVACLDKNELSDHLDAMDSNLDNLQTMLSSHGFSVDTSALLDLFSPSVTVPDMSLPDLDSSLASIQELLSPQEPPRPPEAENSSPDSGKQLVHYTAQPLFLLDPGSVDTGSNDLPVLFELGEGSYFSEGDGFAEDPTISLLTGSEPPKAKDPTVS
Sequence of ETV6 (P41212 whole entry): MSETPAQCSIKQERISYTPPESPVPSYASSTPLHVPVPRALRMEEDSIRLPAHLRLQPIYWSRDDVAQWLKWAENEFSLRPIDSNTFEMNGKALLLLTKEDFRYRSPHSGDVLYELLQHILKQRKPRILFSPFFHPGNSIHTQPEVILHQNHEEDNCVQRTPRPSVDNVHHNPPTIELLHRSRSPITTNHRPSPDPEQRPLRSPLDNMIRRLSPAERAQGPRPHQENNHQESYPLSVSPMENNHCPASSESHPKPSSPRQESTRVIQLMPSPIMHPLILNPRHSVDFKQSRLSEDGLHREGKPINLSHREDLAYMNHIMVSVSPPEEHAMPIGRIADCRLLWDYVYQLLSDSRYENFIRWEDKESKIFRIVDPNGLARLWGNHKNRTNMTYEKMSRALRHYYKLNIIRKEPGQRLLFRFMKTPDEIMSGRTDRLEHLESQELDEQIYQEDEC
Sequence of ELF4 (Q99607 whole entry): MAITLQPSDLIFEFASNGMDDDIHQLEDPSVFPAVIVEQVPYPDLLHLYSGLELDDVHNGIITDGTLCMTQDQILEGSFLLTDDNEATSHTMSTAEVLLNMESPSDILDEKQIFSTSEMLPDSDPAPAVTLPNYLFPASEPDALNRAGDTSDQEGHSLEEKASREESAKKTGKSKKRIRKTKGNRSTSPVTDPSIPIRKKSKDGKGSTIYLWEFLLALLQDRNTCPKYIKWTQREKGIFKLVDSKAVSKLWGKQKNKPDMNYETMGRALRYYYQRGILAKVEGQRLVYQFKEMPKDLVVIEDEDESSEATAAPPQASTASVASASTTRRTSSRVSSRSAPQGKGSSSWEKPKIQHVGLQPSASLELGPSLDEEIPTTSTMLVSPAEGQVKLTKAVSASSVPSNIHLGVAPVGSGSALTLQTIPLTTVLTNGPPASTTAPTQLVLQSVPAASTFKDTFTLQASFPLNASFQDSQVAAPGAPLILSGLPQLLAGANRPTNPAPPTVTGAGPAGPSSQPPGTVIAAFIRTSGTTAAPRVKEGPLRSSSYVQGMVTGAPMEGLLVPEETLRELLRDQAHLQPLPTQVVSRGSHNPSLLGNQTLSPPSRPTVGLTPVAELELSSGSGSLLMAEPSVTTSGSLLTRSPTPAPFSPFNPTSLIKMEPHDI

**Q.** Which results are given for ATTCCA?
**A.** binding signal [1]: 1.07 fold enrichment (6-mer frequency, TF over GST control); binding signal [2]: 1.18 fold enrichment (6-mer frequency, TF over GST control); binding signal [3]: 2.28 fold enrichment (6-mer frequency, TF over GST control); binding signal [4]: 1.14 fold enrichment (6-mer frequency, TF over GST control); binding signal [5]: 1.25 fold enrichment (6-mer frequency, TF over GST control); binding signal [6]: 1.19 fold enrichment (6-mer frequency, TF over GST control); binding signal [7]: 1.25 fold enrichment (6-mer frequency, TF over GST control); binding signal [8]: 1.04 fold enrichment (6-mer frequency, TF over GST control); binding signal [9]: 1.58 fold enrichment (6-mer frequency, TF over GST control); binding signal [10]: 1.11 fold enrichment (6-mer frequency, TF over GST control); binding signal [11]: 1.14 fold enrichment (6-mer frequency, TF over GST control); binding signal [12]: 1.31 fold enrichment (6-mer frequency, TF over GST control); binding signal [13]: 1.15 fold enrichment (6-mer frequency, TF over GST control); binding signal [14]: 1.11 fold enrichment (6-mer frequency, TF over GST control); binding signal [15]: 1.1 fold enrichment (6-mer frequency, TF over GST control); binding signal [16]: 1.15 fold enrichment (6-mer frequency, TF over GST control); binding signal [17]: 1.15 fold enrichment (6-mer frequency, TF over GST control); binding signal [18]: 1.19 fold enrichment (6-mer frequency, TF over GST control)
